Source: PubChem BioAssay (Tox21)
Inconclusive results are not listed. Activity calls are given as the source filed them. Unless noted, calls follow the shape of the dose curve; as a rule, active = well fitted curve in the direction sought with a large enough effect in the repeat runs; inconclusive = weak or mixed curves; inactive = no such curve, though single readings can be large; an effect the other way counts as inactive or inconclusive.

Legend:
[1] = qHTS assay to identify small molecule antagonists of the vitamin D receptor (VDR) signaling pathway - cell viability counter screen (AID 743225); also: % is scaled to controls: 0 for no effect and ±100 for the full control effect; nearly all actives have a fitted effect of over 50% in size
Method in brief: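 Cytotoxicity toward the VDR-bla HEK 293T line was scored by ATP-based CellTiter-Glo luminescence, read in the wells already used for the beta-lactamase readout after 16 h compound treatment under 3 nM 1-alpha,25-dihydroxyvitamin D3 stimulation.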

[2] = qHTS assay to identify small molecule agonists of the NFkB signaling pathway (AID 1159509; active = well fitted curve in the direction sought with a large enough effect in the signal ratio in the repeat runs, not every such curve was filed as active; the % refers to the signal ratio; also: series mostly up to about 61 µM; % is scaled to controls: 0 for no effect and ±100 for the full control effect)
Method in brief: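 Beta-lactamase reporter assay run in quantitative high-throughput format on an NF-kB-responsive ME-180 line, with 5 hr compound treatment and a FRET-based blue/green fluorescence readout.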

[3] = qHTS assay to identify small molecule agonists of the NFkB signaling pathway - cell viability counter screen (AID 1159515; calls by dose curve; also: series mostly up to about 61 µM; % is scaled to controls: 0 for no effect and ±100 for the full control effect; nearly all actives have a fitted effect of over 55% in size)
Method in brief: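 Tox21 library compounds were tested for cytotoxicity against NFkB-bla ME-180 cells during a 5 hr exposure at 37 C. CellTiter-Glo luminescence served as the viability read-out.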

[4] = qHTS assay to identify small molecule agonists of the endoplasmic reticulum stress response signaling pathway (AID 1159516; active = well fitted activation curve with a large enough effect in the signal ratio in the repeat runs, not every such curve was filed as active; the % refers to the signal ratio; also: % is scaled to controls: 0 for no effect and ±100 for the full control effect)
Method in brief: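 Fluorescence at 460 and 530 nm (405 nm excitation) reports beta-lactamase from an ER stress response element in HeLa cells treated 5 hr at 37 C.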

[5] = qHTS assay to identify small molecule agonists of the endoplasmic reticulum stress response signaling pathway - cell viability counter screen (AID 1159517; calls by dose curve; also: series mostly up to about 61 µM; % is scaled to controls: 0 for no effect and ±100 for the full control effect; nearly all actives have a fitted effect of over 50% in size)
Method in brief: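 Steps: seed 1,500 ESRE-bla HeLa cells per well; incubate overnight at 37 C, 5% CO2; add compounds in DMSO for 5 hr; run FRET substrate 2 hr RT; add CellTiter-Glo, wait 30 min, read luminescence.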

[6] = qHTS assay to identify small molecule antagonists of the retinoid-related orphan receptor gamma (ROR-gamma) signaling pathway - cell viability counter screen (AID 1159520); also: % is scaled to controls: 0 for no effect and ±100 for the full control effect; nearly all actives have a fitted effect of over 50% in size
Method in brief: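 Tet-on ROR gamma CHO cells were given compounds for 2 hr, then doxycycline hyclate at 1 uM final, and incubated 16 hr at 37 C. Viability was measured as ATP content by CellTiter-Glo luminescence.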

[7] = target: Nuclear receptor ROR-gamma (Homo sapiens) (UniProt P51449); experiment: qHTS assay to identify small molecule antagonists of the retinoid-related orphan receptor gamma (ROR-gamma) signaling pathway (AID 1159521;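 also: CHO cells with doxycycline inducible ROR-gamma driving an RORE luciferase reporter; top concentration of the series differs between compounds; % is scaled to controls: 0 for no effect and ±100 for the full control effect; nearly all actives have a fitted effect of over 50% in size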)
Method in brief: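 Readout: ONE-Glo luciferase luminescence, 30 min at room temperature. System: Tet-on RORγ CHO, RORE-LUC. Sequence: compound 2 h, doxycycline 1 uM final, 16 h at 37 C.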

[8] = qHTS assay to identify small molecule agonists of the AP-1 signaling pathway - cell viability counter screen (AID 1159525; calls by dose curve; also: nearly all actives have a fitted effect of over 55% in size)
Method in brief: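 Same-well cytotoxicity counter screen of the Tox21 10K library in ME-180 cells. The readout is ATP-dependent luminescence after 5 h compound treatment. Data are normalised to DMSO and tetra n-octyl ammonium bromide controls.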

[9] = qHTS assay to identify small molecule agonists of the AP-1 signaling pathway (AID 1159526; calls by dose curve; also: % is scaled to controls: 0 for no effect and ±100 for the full control effect)
[10] = target: Retinoic acid receptor RXR-alpha (Homo sapiens) (UniProt P19793); experiment: qHTS assay to identify small molecule agonists of the RXR signaling pathway (AID 1159527; calls by dose curve; also: % is scaled to controls: 0 for no effect and ±100 for the full control effect; nearly all actives have a fitted effect of over 35% in size)
Retinoic acid receptor RXR-alpha (Homo sapiens), sequence (P19793 whole entry, looked up): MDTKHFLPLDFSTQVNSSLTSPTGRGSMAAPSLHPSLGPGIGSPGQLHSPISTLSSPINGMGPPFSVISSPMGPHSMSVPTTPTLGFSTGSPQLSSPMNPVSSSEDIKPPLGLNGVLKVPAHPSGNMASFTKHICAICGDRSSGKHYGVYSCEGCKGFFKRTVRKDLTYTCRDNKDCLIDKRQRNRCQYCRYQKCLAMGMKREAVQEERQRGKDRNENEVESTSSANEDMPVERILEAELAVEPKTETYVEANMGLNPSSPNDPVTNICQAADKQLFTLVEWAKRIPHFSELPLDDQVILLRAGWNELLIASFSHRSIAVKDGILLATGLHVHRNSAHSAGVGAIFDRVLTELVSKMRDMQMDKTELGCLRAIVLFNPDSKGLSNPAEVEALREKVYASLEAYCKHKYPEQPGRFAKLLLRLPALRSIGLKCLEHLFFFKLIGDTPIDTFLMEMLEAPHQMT
Method in brief: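 Reporter activation is measured as beta-lactamase activity via FRET substrate cleavage (emission 460/530 nm) in HEK 293T cells expressing an RXR-alpha-driven bla construct, following 16 hr compound exposure at 37 C.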

[11] = qHTS assay to identify small molecule agonists of the RXR signaling pathway - cell viability counter screen (AID 1159529)
Method in brief: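 Tox21 10K compounds were tested for cytotoxicity against GeneBLAzer RXR-alpha HEK 293T cells grown in 2% charcoal-stripped FBS. Exposure lasted 16 hr at 37 C, 5% CO2; viability read by CellTiter-Glo luminescence.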

[12] = qHTS assay to identify small molecule antagonists of the retinoid acid receptor (RAR) signaling pathway - cell viability counter screen (AID 1159551); also: % is scaled to controls: 0 for no effect and ±100 for the full control effect; nearly all actives have a fitted effect of over 35% in size
Method in brief: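 In this counter screen, the RARE-luciferase line C3RL4 was exposed for 6 h at 37 C and 5% CO2 to compounds with retinol at 1 uM final. Cellular ATP, read by luminescence, served as the viability measure.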

[13] = qHTS assay to identify small molecule antagonists of the retinoic acid receptor (RAR) signaling pathway (AID 1159552)
Method in brief: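 Overnight-plated C3RL4 reporter cells get compound, then retinol to 1 uM final; plates sit 6 hr at 37 C, 5% CO2. A luciferase reagent is added and light output recorded after 30 min at room temperature.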

[14] = qHTS assay to identify small molecule agonists of the retinoic acid receptor (RAR) signaling pathway (AID 1159553); also: % is scaled to controls: 0 for no effect and ±100 for the full control effect
Method in brief: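 In this cell-based screen, 1,000 C3RL4 cells per well were cultured overnight, dosed with test chemicals in DMSO for 6 hr, and assessed for RARE luciferase luminescence.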

[15] = qHTS assay to identify small molecule antagonists of the estrogen related receptor (ERR) signaling pathway from Tox21 library - cell viability counter screen (AID 1224834); also: % is scaled to controls: 0 for no effect and ±100 for the full control effect; nearly all actives have a fitted effect of over 30% in size
Method in brief: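 Counter screen run in ERR cells (2,000 cells/well): cells pre-incubated 6 h, then treated with compounds for 17.5 h at 37 C. Fluorescence was read 30 min after CellTiter-Fluor addition.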

[16] = target: Luciferin 4-monooxygenase (Photinus pyralis) (UniProt P08659); experiment: qHTS assay to identify small molecule inhibitors of firefly luciferase (AID 1224835); also: series mostly up to about 120 µM; % is scaled to controls: 0 for no effect and ±100 for the full control effect; nearly all actives have a fitted effect of over 25% in size
Luciferin 4-monooxygenase (Photinus pyralis), sequence (P08659 whole entry, looked up): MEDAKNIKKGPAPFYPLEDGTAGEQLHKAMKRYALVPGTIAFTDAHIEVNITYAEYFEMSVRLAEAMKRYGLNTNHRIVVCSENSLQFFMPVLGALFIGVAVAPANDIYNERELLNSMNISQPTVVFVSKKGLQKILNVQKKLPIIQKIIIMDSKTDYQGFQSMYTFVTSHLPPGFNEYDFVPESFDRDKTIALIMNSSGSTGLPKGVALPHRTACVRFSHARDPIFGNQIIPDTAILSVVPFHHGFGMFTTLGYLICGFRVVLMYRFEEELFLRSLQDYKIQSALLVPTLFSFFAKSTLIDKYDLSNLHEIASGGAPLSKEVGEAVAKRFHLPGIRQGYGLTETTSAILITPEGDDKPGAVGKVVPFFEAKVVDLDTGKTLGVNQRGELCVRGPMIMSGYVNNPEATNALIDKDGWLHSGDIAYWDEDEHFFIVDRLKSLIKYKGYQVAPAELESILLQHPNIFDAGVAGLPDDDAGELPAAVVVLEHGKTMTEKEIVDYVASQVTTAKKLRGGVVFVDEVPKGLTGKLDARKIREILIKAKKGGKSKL
Method in brief: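 Biochemical qHTS: compounds run as interplate titrations against purified firefly enzyme, with D-luciferin and ATP each at its KM concentration. Light output recorded by CCD imaging.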

[17] = qHTS assay to identify small molecule agonists of the constitutive androstane receptor (CAR) signaling pathway - cell viability counter screen (AID 1224836); also: series mostly up to about 92 µM; % is scaled to controls: 0 for no effect and ±100 for the full control effect; nearly all actives have a fitted effect of over 45% in size
Method in brief: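 Fluorescence from CellTiter-Fluor indicates live cells after 23 h exposure. The human hepatoma line expresses hCAR and a CYP2B6-2.2kb reporter. Incubation medium contains 0.75 uM PK11195 (final).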

[18] = qHTS assay to identify small molecule antagonists of the constitutive androstane receptor (CAR) signaling pathway - cell viability counter screen (AID 1224837); also: series mostly up to about 92 µM; % is scaled to controls: 0 for no effect and ±100 for the full control effect; nearly all actives have a fitted effect of over 45% in size
Method in brief: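 CITCO at 50 nM final was added alongside compounds (15 concentrations) to double-stable hCAR/CYP2B6-2.2kb HepG2 cells. Following 23 hr at 37 C, cell viability was quantified by CellTiter-Fluor fluorescence intensity.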

[19] = target: Nuclear receptor subfamily 1 group I member 3 (Homo sapiens) (UniProt Q14994); experiment: qHTS assay to identify small molecule antagonists of the constitutive androstane receptor (CAR) signaling pathway (AID 1224838); also: % is scaled to controls: 0 for no effect and ±100 for the full control effect; nearly all actives have a fitted effect of over 40% in size
Nuclear receptor subfamily 1 group I member 3 (Homo sapiens), sequence (Q14994 whole entry, looked up): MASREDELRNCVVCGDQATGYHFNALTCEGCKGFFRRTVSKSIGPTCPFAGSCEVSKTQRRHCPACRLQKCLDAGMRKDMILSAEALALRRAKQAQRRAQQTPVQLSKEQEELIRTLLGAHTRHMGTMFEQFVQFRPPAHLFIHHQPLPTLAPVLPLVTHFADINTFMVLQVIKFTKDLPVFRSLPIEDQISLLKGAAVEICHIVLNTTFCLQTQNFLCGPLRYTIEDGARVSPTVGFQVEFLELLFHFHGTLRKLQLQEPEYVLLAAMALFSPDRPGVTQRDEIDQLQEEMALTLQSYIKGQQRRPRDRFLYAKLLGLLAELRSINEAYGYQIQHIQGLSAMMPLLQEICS
Method in brief: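 Inhibition of CITCO-driven (50 nM final) CYP2B6 reporter expression is measured in HepG2 cells stably carrying hCAR. Fifteen compound concentrations are applied for 24 h at 37 C, followed by luciferase luminescence.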

[20] = target: Nuclear receptor subfamily 1 group I member 3 (Homo sapiens) (UniProt Q14994); experiment: qHTS assay to identify small molecule agonists of the constitutive androstane receptor (CAR) signaling pathway (AID 1224839); also: series mostly up to about 92 µM; % is scaled to controls: 0 for no effect and ±100 for the full control effect; nearly all actives have a fitted effect of over 15% in size
Method in brief: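 Stable hCAR/CYP2B6-2.2kb HepG2 line in DMEM with 10% FBS; compounds (15 concentrations) and 0.75 uM PK11195 final, 24 h at 37 C/5% CO2, then ONE-Glo luminescence after 30 min.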

Cc1ccnc(N)c1
inactive: outcome [1] | outcome [2] | outcome [3] | outcome [4] | outcome [5] | outcome [6] | outcome [7] | outcome [8] | outcome [9] | Potency [10] | outcome [11] | outcome [12] | outcome [13] | Potency [14] | outcome [15] | Potency [16] | outcome [17] | outcome [18] | Potency [19] | Potency [20]

CCCCCCCCCOC(=O)c1ccccc1C(=O)OCCCCCCCCC
inactive: outcome [1] | outcome [2] | outcome [3] | outcome [4] | outcome [5] | outcome [6] | outcome [7] | outcome [8] | outcome [9] | Potency [10] | outcome [11] | outcome [12] | outcome [13] | Potency [14] | outcome [15] | Potency [16] | outcome [17] | outcome [18] | Potency [19]

CCn1cc(C(=O)O)c(=O)c2cnc(N3CCCC3)nc21
inactive: viability change, negative = cytotoxic [1] -2.96% [at 6.95 µM] | activation [2] 0.219% [at 6.95 µM] | activity, negative = cytotoxic [3] -27.6% [at 6.95 µM] | activation [4] 1.19% [at 6.95 µM] | activity change, negative = cytotoxicity [5] -11.8% [at 6.95 µM] | activity, negative = cytotoxicity [6] 1.16% [at 8.39 µM] | activity change, negative = inhibition [7] 14.3% [at 8.39 µM] | viability change, negative = cytotoxic [8] 0.489% [at 6.97 µM] | activation [9] -6.77% [at 6.97 µM] | activation [10] 0.584% [at 6.98 µM] | activity change, negative = cytotoxicity [11] -1.74% [at 6.97 µM] | activity change, negative = cytotoxicity [12] 0.0795% [at 8.39 µM] | activity, negative = inhibition [13] 5.14% [at 8.39 µM] | activation [14] 1.53% [at 8.36 µM] | viability change, negative = cytotoxic [15] 0.102% [at 8.39 µM] | activity change, negative = inhibition [16] 2.85% [at 10.5 µM] | viability change, negative = cytotoxic [17] 6.12% [at 8.39 µM] | activity change, negative = cytotoxicity [18] 1.8% [at 8.39 µM] | activity, negative = inhibition [19] -3.92% [at 8.39 µM] | activation [20] -0.437% [at 8.39 µM]

O=C1CCC(=O)N1Cl
inactive: outcome [1] | outcome [2] | outcome [3] | outcome [4] | outcome [5] | outcome [6] | outcome [7] | outcome [8] | outcome [9] | Potency [10] | outcome [11] | outcome [12] | outcome [13] | Potency [14] | outcome [15] | Potency [16] | outcome [17] | outcome [18] | Potency [19] | Potency [20]

Cc1ncc([N+](=O)[O-])n1CC(C)O (configuration not stated)
inactive: outcome [1] | outcome [2] | outcome [3] | outcome [4] | outcome [5] | outcome [6] | outcome [7] | outcome [8] | outcome [9] | Potency [10] | outcome [11] | outcome [12] | outcome [13] | Potency [14] | outcome [15] | Potency [16] | outcome [17] | outcome [18] | Potency [19] | Potency [20]

C=Cc1ccc(C(C)(C)C)cc1
inactive: outcome [1] | outcome [2] | outcome [3] | outcome [4] | outcome [5] | outcome [6] | outcome [7] | outcome [8] | outcome [9] | Potency [10] | outcome [11] | outcome [12] | outcome [13] | Potency [14] | outcome [15] | Potency [16] | outcome [17] | outcome [18] | Potency [19] | Potency [20]

COC(C)(OC)OC
inactive: outcome [1] | outcome [2] | outcome [3] | outcome [4] | outcome [5] | outcome [6] | outcome [7] | outcome [8] | outcome [9] | Potency [10] | outcome [11] | outcome [12] | outcome [13] | Potency [14] | outcome [15] | Potency [16] | outcome [17] | outcome [18] | Potency [19] | Potency [20]

CCCCCCCCCCCCCCC(=O)NC(CO)CCCCCCCCCCCCCC (configuration not stated)
inactive: outcome [1] | outcome [2] | outcome [3] | outcome [4] | outcome [5] | outcome [6] | outcome [7] | outcome [8] | outcome [9] | Potency [10] | outcome [11] | outcome [12] | outcome [13] | Potency [14] | outcome [15] | Potency [16] | outcome [17] | outcome [18] | Potency [19] | Potency [20]

CCOC(=O)CC1(C)OCC(C)O1 (configuration not stated)
inactive: outcome [1] | outcome [2] | outcome [3] | outcome [4] | outcome [5] | outcome [6] | outcome [7] | outcome [8] | outcome [9] | Potency [10] | outcome [11] | outcome [12] | outcome [13] | Potency [14] | outcome [15] | Potency [16] | outcome [17] | outcome [18] | Potency [19]

CC(C)(CO)C(O)C(=O)NCCCO (configuration not stated)
inactive: outcome [1] | outcome [2] | outcome [3] | outcome [4] | outcome [5] | outcome [6] | outcome [7] | outcome [8] | outcome [9] | Potency [10] | outcome [11] | outcome [12] | outcome [13] | Potency [14] | outcome [15] | Potency [16] | outcome [17] | outcome [18] | Potency [19] | Potency [20]

C[C@@H](O)C(=O)O
inactive: outcome [1] | outcome [2] | outcome [3] | outcome [4] | outcome [5] | outcome [6] | outcome [7] | outcome [8] | outcome [9] | Potency [10] | outcome [11] | outcome [12] | outcome [13] | Potency [14] | outcome [15] | Potency [16] | outcome [17] | outcome [18] | Potency [19] | Potency [20]

CC(C)(C)NC[C@H](O)COc1cccc2c1CCCC2=O
inactive: outcome [1] | outcome [2] | outcome [3] | outcome [4] | outcome [5] | outcome [6] | outcome [7] | outcome [8] | outcome [9] | Potency [10] | outcome [11] | outcome [12] | outcome [13] | Potency [14] | outcome [15] | Potency [16] | outcome [17] | outcome [18] | Potency [19] | Potency [20]

Cc1ccc(N)cc1S(=O)(=O)O
inactive: outcome [1] | outcome [2] | outcome [3] | outcome [4] | outcome [5] | outcome [6] | outcome [7] | outcome [8] | outcome [9] | Potency [10] | outcome [11] | outcome [12] | outcome [13] | Potency [14] | outcome [15] | Potency [16] | outcome [17] | outcome [18] | Potency [19]
